Measurements reported in the supplement of paper PMC6555819.

Tested on: FXR:RXRa (NR concentration 270 nM, RXRa partner concentration 90 nM)
Test: PBM binding z-score (relative to random genomic background probes); higher = stronger binding; sequences stand for … in GC…GCGATTGACAGCGTAGAATGAAGG
In short: (§1)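 Scanned fluorescence from custom Agilent 4×180K protein-binding microarrays was regression-normalized. Binding z-scores use random background probes as reference. Ligand-free nuclear receptor dimers were incubated on the arrays for 1 h and detected with antibodies against each partner (one per run).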

First: TCTTGTAGATCACGCAGGTTAAGAAAGCCTGAGT
Second: TCTAGCAGGCCAGAAGGTCACTCAAGAGGTACGG
The PBM binding z-score of the first is lower: 0.613 for the first, 1.61 for the second.

First: TTACCAAGGTGAAATGTCGTTGATGCACGCCTTG
Second: CCTTACGGGTCACTTCAGGTTATAGCATCGGAGT
The PBM binding z-score of the first is lower: 0.891 for the first, 5.1 for the second.

First: CCTATCAGGCCAGGGTCACTCAAGCATTTCGCTT
Second: AGAATGAGGTTAAGATCAGGTAAACAGAATACAT
The PBM binding z-score of the first is lower: 2.19 for the first, 2.45 for the second.

Compared with AGAATGACGTTACCAAAGATCAGGGAAACGCTTG, ATCGAAAGGTCGAAGATGAGTATACCCACCCGAA is higher in PBM binding z-score: -0.187 for the first, 3.83 for the second.

Compared with TCGAGTAGGTTAGGGGCATTAAGAATGGCGTCGA, TAGCCTAGGTCATTCAGGGGCCAGTATCGAAAGC is higher in PBM binding z-score: 0.466 for the first, 4.39 for the second.

First: CCAGACAGGTGAGAAGGTAACGCAGCCTCGATTA
Second: CCTCGGAGGACAGAAGGTCAGAGCTGTCCGCTTT
The PBM binding z-score of the first is lower: -0.0305 for the first, 1.38 for the second.

Going from CGAACTAGGTCATTGATAGGACAGTGAATAGTAA to GATACAGTGTCAGCTAGAGGCCAGAGTATGGAAA, the PBM binding z-score falls from 3.4 to -0.507.

First: GATACACGGTCAGCTAGAGGCCAGAGTATGGAAA
Second: GCAGACAGGTGAAACGCGGGTAACTCAGGGTGGC
The PBM binding z-score of the first is lower: -0.145 for the first, 0.0652 for the second.

First: GCTTGTTGATCAAGGTTAAGAAAGACTAAGCTAA
Second: ATATGTAGGTTATCGGGTCCTTCAGTTTGCGCAT
The PBM binding z-score of the first is lower: -0.091 for the first, 0.663 for the second.

First: CCTACTGGGCCATCATGTCATTGATATCAACGTT
Second: ATCGGAAGGTCGTGAGGTGAGTATACAGAAAGGC
The PBM binding z-score of the first is lower: -0.0902 for the first, 2.73 for the second.

Going from TTACCAAGGTGAGCTAAGGTCGTTGATCCAACTC to CCTGCTAGGCCAATGGTCAGCTAAAGCAGCTCGC, the PBM binding z-score falls from 3.04 to -0.614.

First: CGTTCAAGGTCAATGCTAGGTCAGTGAAAGCATT
Second: ATCGAAAGGTCGAAGGTGGGTATACCCACCCGAA
The PBM binding z-score of the first is higher: 7.47 for the first, 4.08 for the second.

First: CGTCCAAGGTCAAGGTTAGTGAAAGAGACTCGAA
Second: TCATATTGGTAAAAGGTGAAAGTCGGTGTGGTAA
The PBM binding z-score of the first is higher: 6.97 for the first, 1.65 for the second.

First: GATACAGGGTTAGCTAGAGGCCAGAGTATGGAAA
Second: CGAACTAGCTCATCCAGGACAGTGAATACATTGA
The PBM binding z-score of the first is higher: 0.0111 for the first, -0.123 for the second.

Compared with CGTCCAAGGTCAAGGTCAGCGAAAGAGACTCGAA, CCTACTGGGCCAGGGTCATTGATCAGTCAAAGCA is lower in PBM binding z-score: 7.53 for the first, 2.51 for the second.

Compared with AGAATGAGGTAATTAAGATCAGGGAATTGCGGTC, CGTCAAAGTGCAACTAAGGTAACGTAAAGCACGC is higher in PBM binding z-score: 0.0653 for the first, 0.888 for the second.

Compared with TAGCCTAGGTCATTGGGCCGGTATAGTACGCATC, TCATATAGGTAAAGGTTAAAGTCGAACGATATGA is lower in PBM binding z-score: 4.26 for the first, 2.25 for the second.

Going from TCTTGTAGATCAACAGGAGGTTAAGGAAGATCGA to AATTACGGGTCAACGAGGTTATAGCACGCGTATA, the PBM binding z-score rises from 0.186 to 7.35.

First: CTCGAAAGGTCGTGCACAGGTGAGTATACCAAAC
Second: TCTCGGACGACACGAAGGTCAGAGCTTTCCAGAG
The PBM binding z-score of the first is higher: 5.53 for the first, 1.58 for the second.

First: ACTAGCAGGCCAAGGTTGGGTCACTCAAACAAAG
Second: TTACCAAGGTGTAAGGTCGTTGATGCACGCCTTG
The PBM binding z-score of the first is lower: -0.0834 for the first, 0.533 for the second.

Tested on: LXRa:RXRa (NR concentration 270 nM, RXRa partner concentration 90 nM)
Test: as above
In short: as §1

Going from TCTTGTAGATCACGCAGGTTAAGAAAGCCTGAGT to TCTAGCAGGCCAGAAGGTCACTCAAGAGGTACGG, the PBM binding z-score rises from 0.539 to 2.17.

Compared with TTACCAAGGTGAAATGTCGTTGATGCACGCCTTG, CCTTACGGGTCACTTCAGGTTATAGCATCGGAGT is higher in PBM binding z-score: 0.622 for the first, 7.75 for the second.

Compared with CCTATCAGGCCAGGGTCACTCAAGCATTTCGCTT, AGAATGAGGTTAAGATCAGGTAAACAGAATACAT is higher in PBM binding z-score: 1.74 for the first, 4 for the second.

Compared with AGAATGACGTTACCAAAGATCAGGGAAACGCTTG, ATCGAAAGGTCGAAGATGAGTATACCCACCCGAA is higher in PBM binding z-score: -0.0658 for the first, 3.21 for the second.

Compared with TCGAGTAGGTTAGGGGCATTAAGAATGGCGTCGA, TAGCCTAGGTCATTCAGGGGCCAGTATCGAAAGC is higher in PBM binding z-score: 0.479 for the first, 3.78 for the second.

First: CCAGACAGGTGAGAAGGTAACGCAGCCTCGATTA
Second: CCTCGGAGGACAGAAGGTCAGAGCTGTCCGCTTT
The PBM binding z-score of the first is lower: 0.0782 for the first, 1.63 for the second.

First: CGAACTAGGTCATTGATAGGACAGTGAATAGTAA
Second: GATACAGTGTCAGCTAGAGGCCAGAGTATGGAAA
The PBM binding z-score of the first is higher: 2.63 for the first, -0.554 for the second.

Compared with GATACACGGTCAGCTAGAGGCCAGAGTATGGAAA, GCAGACAGGTGAAACGCGGGTAACTCAGGGTGGC is higher in PBM binding z-score: -0.145 for the first, 0.351 for the second.

First: GCTTGTTGATCAAGGTTAAGAAAGACTAAGCTAA
Second: ATATGTAGGTTATCGGGTCCTTCAGTTTGCGCAT
The PBM binding z-score of the first is lower: 0.792 for the first, 0.859 for the second.

Going from CCTACTGGGCCATCATGTCATTGATATCAACGTT to ATCGGAAGGTCGTGAGGTGAGTATACAGAAAGGC, the PBM binding z-score rises from -0.142 to 1.85.

Compared with TTACCAAGGTGAGCTAAGGTCGTTGATCCAACTC, CCTGCTAGGCCAATGGTCAGCTAAAGCAGCTCGC is lower in PBM binding z-score: 1.56 for the first, -0.503 for the second.

Compared with CGTTCAAGGTCAATGCTAGGTCAGTGAAAGCATT, ATCGAAAGGTCGAAGGTGGGTATACCCACCCGAA is lower in PBM binding z-score: 5.78 for the first, 3.18 for the second.

Going from CGTCCAAGGTCAAGGTTAGTGAAAGAGACTCGAA to TCATATTGGTAAAAGGTGAAAGTCGGTGTGGTAA, the PBM binding z-score falls from 5.24 to 1.92.

Going from GATACAGGGTTAGCTAGAGGCCAGAGTATGGAAA to CGAACTAGCTCATCCAGGACAGTGAATACATTGA, the PBM binding z-score falls from 0.711 to -0.399.

First: CGTCCAAGGTCAAGGTCAGCGAAAGAGACTCGAA
Second: CCTACTGGGCCAGGGTCATTGATCAGTCAAAGCA
The PBM binding z-score of the first is higher: 5.5 for the first, 2.16 for the second.

Going from AGAATGAGGTAATTAAGATCAGGGAATTGCGGTC to CGTCAAAGTGCAACTAAGGTAACGTAAAGCACGC, the PBM binding z-score rises from 0.204 to 0.803.

Going from TAGCCTAGGTCATTGGGCCGGTATAGTACGCATC to TCATATAGGTAAAGGTTAAAGTCGAACGATATGA, the PBM binding z-score rises from 2.99 to 3.83.

First: TCTTGTAGATCAACAGGAGGTTAAGGAAGATCGA
Second: AATTACGGGTCAACGAGGTTATAGCACGCGTATA
The PBM binding z-score of the first is lower: 0.637 for the first, 6.12 for the second.

Going from CTCGAAAGGTCGTGCACAGGTGAGTATACCAAAC to TCTCGGACGACACGAAGGTCAGAGCTTTCCAGAG, the PBM binding z-score falls from 4.43 to 0.965.

Compared with ACTAGCAGGCCAAGGTTGGGTCACTCAAACAAAG, TTACCAAGGTGTAAGGTCGTTGATGCACGCCTTG is higher in PBM binding z-score: -0.151 for the first, 0.628 for the second.
